# Values joined by “and” are separate entries in the source; they are usually repeats but may differ in a detail not shown here. Identical values can stand only once.
# System: HL-1
# Experiment: cardiomyocyte survival under oxidative or metabolic stress – cell-based, panel, H9c2 and HL-1, ATP luminescence, set 2, SAR follow-up (AID 651871);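 further: cells exposed to stressor for 2 h before ATP readout; reference of the scale not given here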
# Settings: H9c2/HL-1 cardiomyocytes, 2-deoxyglucose stress, with 2-deoxyglucose, run 13, at 19.8 µM (top of the series)
smiles,measurement,value
COc1ccc2c(c1OC)C(=O)N1c3ccccc3C(=O)N(Cc3cccc(Cl)c3Cl)C21 (stereo unspecified),activity (protection/inhibition),84.6% and 38.5%

# — PubChem BioAssay AID651871 (Sanford-Burnham Center for Chemical Genomics, 2012)
